Here are results for eight molecules from PubChem BioAssay (NCATS).

In test [1] the test system is WaGa. The test can be described thus: qHTS assay to identify novel small-molecules to repurpose for Merkel cell carcinoma treatment (AID 1296009). Note: nearly all actives have a fitted effect of over 60% in size. Particulars: MCC and control cell lines, CellTiter-Glo viability, 72 h; series mostly up to 46 µM. The essentials: (§1)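 Viability readout: ATP luminescence (CellTiter-Glo) after 72 hr drug exposure at 37 degree celsius. Dose-response format was 8 points for NPC and 11 points for MIPE; data normalized to in-plate controls.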

In test [2] the test system is CAOV3. Nature of the test: Primary qHTS to identify gynecologic anti-cancer compounds using libraries of approved drugs and bioactive compounds (AID 1345084). Note: nearly all actives have a fitted effect of over 55% in size. Particulars: Gynecologic cancer cell panel viability, ATPlite luminescence, 48 h; series mostly up to 57.5 µM. The essentials:
(§2)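 Five-point cytotoxicity, 48 h drug exposure at 37 C, 5% CO2, on cells seeded 16 h beforehand. ATP content read by ATPlite luminescence.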
(In general: In qHTS, concentration-response curves come from the screen itself.)

For test [3], the system named is CASKI. The test is described as above. To be noted: Gynecologic cancer cell panel viability, ATPlite luminescence, 48 h; series mostly up to 57.5 µM. The essentials:
as §2
Background: In ATP-based viability assays light output follows the ATP content of the culture.

Test [4] relates to Es-2. The test is described as above. To be noted: Gynecologic cancer cell panel viability, ATPlite luminescence, 48 h; series mostly up to 57.5 µM. The procedure, abridged:
as §2

Test [5] deals with JEG-3. The test is described as above. To be noted: Gynecologic cancer cell panel viability, ATPlite luminescence, 48 h; series mostly up to 57.5 µM. The procedure, abridged: as §2
Test [6] concerns OV90. Described as above. Particulars: Gynecologic cancer cell panel viability, ATPlite luminescence, 48 h; series mostly up to 57.5 µM. The essentials:
as §2

Test [7] deals with PA-1. The description is as above. Particulars: Gynecologic cancer cell panel viability, ATPlite luminescence, 48 h; series mostly up to 57.5 µM. The procedure, abridged: as §2
Test [8] deals with Tov-21-G. Described as above. Particulars: Gynecologic cancer cell panel viability, ATPlite luminescence, 48 h; series mostly up to 57.5 µM. The procedure, abridged:
as §2

In test [9] the test system is Tov112D. The test is described as above. Particulars: Gynecologic cancer cell panel viability, ATPlite luminescence, 48 h; series mostly up to 57.5 µM. The procedure, abridged: as §2
Test [10] concerns astro. The test can be described thus: Drug repurposing screens with cells derived from glioblastoma tumor samples (AID 1345199). Note: nearly all actives have a fitted effect of over 40% in size. Particulars: viability, ATP luminescence, 48 h; series mostly up to 45.9 µM. The procedure, abridged: (§3)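 Primary testing used CD133+ neurospheres from four GBM patients, seven concentrations, 48 h exposure and ATP-based viability; confirmation added three slower-growing patient lines.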

In test [11] the test system is MKL-1. The test can be described thus: qHTS assay to identify novel small-molecules to repurpose for Merkel cell carcinoma treatment (AID 1296009). Note: nearly all actives have a fitted effect of over 60% in size. Particulars: MCC and control cell lines, CellTiter-Glo viability, 72 h; series mostly up to 46 µM. The essentials: as §1
The subject of test [12] is MKL-2. Described as above. Particulars: MCC and control cell lines, CellTiter-Glo viability, 72 h; series mostly up to 46 µM. The essentials: as §1
Test [13] concerns UISO. The test is described as above. Particulars: MCC and control cell lines, CellTiter-Glo viability, 72 h; series mostly up to 46 µM. The procedure, abridged: as §1
Test [14] deals with C33A. Nature of the test: Primary qHTS to identify gynecologic anti-cancer compounds using libraries of approved drugs and bioactive compounds (AID 1345084). Note: nearly all actives have a fitted effect of over 55% in size. Particulars: Gynecologic cancer cell panel viability, ATPlite luminescence, 48 h; series mostly up to 57.5 µM. The essentials:
as §2

Test [15] relates to Hek293T. Described as above. Particulars: Gynecologic cancer cell panel viability, ATPlite luminescence, 48 h, control line for the selectivity index; series mostly up to 57.5 µM. The essentials:
as §2

The test system of test [16] is SKOV3. The description is as above. Particulars: Gynecologic cancer cell panel viability, ATPlite luminescence, 48 h; series mostly up to 57.5 µM. The essentials: as §2
Test [17] can be described thus: Drug repurposing screens with cells derived from glioblastoma tumor samples (AID 1345199). Note: nearly all actives have a fitted effect of over 40% in size. To be noted: GBM patient neurospheres viability, ATP luminescence, 48 h. The essentials: as §3
The test system of test [18] is HeLa. The test can be described thus: Primary qHTS to identify gynecologic anti-cancer compounds using libraries of approved drugs and bioactive compounds (AID 1345084). Note: nearly all actives have a fitted effect of over 55% in size. Particulars: Gynecologic cancer cell panel viability, ATPlite luminescence, 48 h; series mostly up to 57.5 µM. The essentials:
as §2

Setting [19] is: at 45.9 µM (top of the series), tumour line B.
[20] abbreviates: at 45.9 µM (top of the series), tumour line D.
[21] abbreviates: at 46.1 µM (top of the series), tumour line C.

Structures are written as SMILES. Inconclusive results are not listed. The source holds several records for some structures; these can differ, active in one and inactive in another. Activity calls are given as the source filed them. Calls come from the whole dose curve; as a rule, active = well fitted curve in the direction sought with a large enough effect; inconclusive = small, poorly fitted or top-dose-only effect, or another doubt; inactive = no such curve, though single readings can be large; an effect the other way counts as inactive or inconclusive.
% is set by controls: 0 for no effect and ±100 for the full control effect; potency is the fitted concentration of half-maximal effect.

Consider `CNC(=O)c1cc(Oc2ccc(NC(=O)Nc3ccc(Cl)c(C(F)(F)F)c3)cc2)ccn1`, for which the Potency in test [1] is 23.7 µM (active); in test [10], 11.2 µM (active). The Potency result in [2], in test [3], in test [4], in test [5], in test [6] and in test [7] was “inactive” each time. Further, the Potency result in test [8] and in test [9] was “inactive” each time.
For the molecule `O=S(=O)(c1cccc2cnccc12)N1CCCNCC1`, the Potency entry in [11], in test [12], in [13], in [1], in test [14] and in [2] was “inactive” each time. The Potency entry in test [3], in test [4], in [15], in [5], in test [6] and in [7] was “inactive” in each case. For the same molecule, the Potency result in test [16], in test [8], in test [9] and in test [10] was “inactive” throughout. Besides, the activity, negative = cell killing in test [17] (setting [19]) is -0.368% (inactive); in test [17] (setting [20]), -10.7% (inactive); in test [17] (at 46 µM (top of the series), tumour line A), -20.9% (inactive); in test [17] (setting [21]) it was -21.1% (inactive).
Consider `CO[C@@H]1[C@@H](OC(N)=O)[C@@H](O)[C@H](Oc2ccc3c(O)c(NC(=O)c4ccc(O)c(CC=C(C)C)c4)c(=O)oc3c2C)OC1(C)C`, for which the Potency result in test [11], in [12], in test [13], in [1], in [14] and in test [2] was “inactive” each time. Moreover, the Potency entry in test [3], in test [15], in test [5], in test [6], in [7] and in [16] was “inactive” in each case. Further, the Potency entry in [8], in test [9] and in test [10] was “inactive” throughout. The activity, negative = cell killing in test [17] (at 20 µM (top of the series), tumour line C) was -4.06% (inactive); in test [17] (at 21.2 µM (top of the series), tumour line B), -5.36% (inactive); in [17] (at 21.2 µM (top of the series), tumour line D), -2.99% (inactive); in test [17] (at 21.3 µM (top of the series), tumour line A), -27.7% (inactive).
On to `CCCCCCNC(=O)n1cc(F)c(=O)[nH]c1=O`, for which the Potency entry in [11], in [12], in test [14], in test [2], in [3] and in test [18] was “inactive” throughout. The Potency entry in test [15], in [6] and in test [9] was “inactive” throughout. The activity, negative = cell killing in test [17] (setting [21]) is -20.6% (inactive).
As to `COC(=O)Nc1nc2ccc(S(=O)c3ccccc3)cc2[nH]1` (stereo not given), in test [2], the Potency result is “inactive”. Also, the Potency was 3.55 µM (active) in test [4], 1.58 µM (active) in [7], 3.98 µM (active) in test [8] and 1.58 µM (active) in test [9]. The results for the activity, negative = cell killing in test [17] (setting [19]), in [17] (setting [20]) and in [17] (setting [21]) were -15.1% (inactive), -1.35% (inactive) and -3.75% (inactive), respectively.
Regarding `CC(C)(C)C(=O)OCOP(=O)(COCCn1cnc2c(N)ncnc21)OCOC(=O)C(C)(C)C`, the results for the Potency in test [2] and in test [4] were 12.6 µM (active) and 7.08 µM (active), respectively. Besides, the Potency result in test [3] and in test [10] was “inactive” throughout. Besides, the activity, negative = cell killing in [17] (setting [21]) is -7.63% (inactive).
For the molecule `O=C(O)c1ccc(-n2nc(-c3ccccc3O)nc2-c2ccccc2O)cc1`, the Potency was 16.8 µM (active) in [1] and 8.91 µM (active) in [7]. For the same molecule, the Potency entry in test [2], in test [3], in [18] and in test [16] was “inactive” throughout.
For `COc1cc([C@@H]2c3cc4c(cc3[C@H](O)[C@H]3COC(=O)[C@H]23)OCO4)cc(OC)c1OC`, the Potency entry in test [11] and in test [2] was “inactive” each time. The Potency was 0.0132 µM (active) in test [12]; 47.3 nM (active) and inactive in [1]; 0.1 µM (active) in [18]; 0.355 µM (active) in [6]; 0.199 µM (active) in test [8].
